# Activity calls are given as the source filed them.
# Key:
# [1] = small molecules captured by biotinylated probe aFSTL3 – biochemical, small-molecule microarray, fluorescence 635/667, stem cell growth factor project, primary screen (AID 1064); conditions: higher = more signal;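 further: measures binding of the biotinylated anti-FSTL3 antibody to printed compounds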
# [2] = binders from COS7 lysate, DM2A8 probe, primary screen, torsin A project, cell lysate, small-molecule microarray, fluorescence 635/667 (AID 1065); conditions: higher = more signal, COS7 lysate expressing mutant human TOR1A
# [3] = small molecules captured by biotinylated probe aFGF2 – biochemical, small-molecule microarray, fluorescence 635/667, stem cell growth factor project, primary screen (AID 1067); conditions: higher = more signal;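 further: measures binding of biotinylated aFGF2 protein to printed compounds on slides; z-score merges feature fluorescence and signal-to-noise across triplicate slides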
# [4] = small molecules captured by biotinylated probe aFGF10 – biochemical, small-molecule microarray, fluorescence 635/667, stem cell growth factor project, primary screen (AID 1071); conditions: higher = more signal;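 further: score merges 667 nm spot intensity and signal to noise from triplicate slides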
# [5] = molecular target: Neurogenic locus notch homolog protein 2 (Homo sapiens) (UniProt Q04721); assay: small molecules binding Notch2 protein – biochemical, small-molecule microarray, 635 nm fluorescence, stem cell growth factors, primary screen (AID 1073); conditions: higher = more signal
# [6] = molecular target: Pro-neuregulin-1, membrane-bound isoform (Homo sapiens) (UniProt Q02297); assay: small molecules binding neuregulin-1 protein – biochemical, small-molecule microarray, fluorescence 635/667, psychiatric disease protein project, primary screen (AID 1075); conditions: NRG1 binding, 635 nm fluorescence, higher = more signal;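 further: score combines 667 nm spot fluorescence with signal to noise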
# Chain of Pro-neuregulin-1, membrane-bound isoform (Homo sapiens) (Q02297 whole entry, looked up, the tested form may be a part, canonical isoform): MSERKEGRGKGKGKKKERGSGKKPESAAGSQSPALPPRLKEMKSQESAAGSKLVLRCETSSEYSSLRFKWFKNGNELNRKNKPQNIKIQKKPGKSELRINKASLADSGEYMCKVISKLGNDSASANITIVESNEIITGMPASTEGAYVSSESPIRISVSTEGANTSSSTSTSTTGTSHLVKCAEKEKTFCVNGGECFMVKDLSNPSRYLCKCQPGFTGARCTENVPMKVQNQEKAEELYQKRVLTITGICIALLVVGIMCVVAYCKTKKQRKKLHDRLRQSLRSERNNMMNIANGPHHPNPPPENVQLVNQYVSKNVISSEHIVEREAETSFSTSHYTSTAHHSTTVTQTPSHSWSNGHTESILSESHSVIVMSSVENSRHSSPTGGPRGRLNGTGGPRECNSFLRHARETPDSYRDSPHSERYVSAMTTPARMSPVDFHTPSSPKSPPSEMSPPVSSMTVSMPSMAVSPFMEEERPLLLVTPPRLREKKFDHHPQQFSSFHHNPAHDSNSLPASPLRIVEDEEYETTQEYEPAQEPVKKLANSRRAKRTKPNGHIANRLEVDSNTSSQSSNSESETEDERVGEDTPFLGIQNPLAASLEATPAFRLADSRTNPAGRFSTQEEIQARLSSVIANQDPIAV
# [7] = test system: Neuregulin-1 EGF-like domain; assay: small molecules binding NRG1 EGF domain – biochemical, small-molecule microarray, 635 nm fluorescence, primary screen (AID 1081); conditions: higher = more signal;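 further: binding of the protein to compounds printed on small-molecule microarray slides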
# [8] = FRG1 expression reporter modulators in myotubes – cell-based, C2C12 myotubes, firefly/Renilla luciferase, luminescence, FRG1 inhibition for FSHD, primary screen (AID 1084); conditions: FRG1 promoter luciferase, higher = more signal, called active from +8 up or from −8 down
# [9] = small molecules captured by biotinylated probe aFST – biochemical, small-molecule microarray, fluorescence 635/667, stem cell growth factor project, primary screen (AID 1086); conditions: higher = more signal;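 further: score merges 667 nm fluorescence with signal-to-noise of each printed compound spot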
# [10] = binders of probe aHhip on microarray, primary screen, stem cell growth factor project, biochemical, small-molecule microarray, fluorescence 635/667 (AID 1087); conditions: higher = more signal;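 further: score merges spot fluorescence at 667nm with spot signal to noise ratio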
# [11] = test system: PRMT1 (protein arginine N-methyltransferase 1); assay: small molecules binding arginine methyltransferase PRMT1 – biochemical, small-molecule microarray, 635 nm fluorescence, primary screen (AID 1088); conditions: higher = more signal;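 further: binding of Prmt1 protein to compounds spotted on small-molecule microarray slides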
# [12] = growth effects on S. cerevisiae YJM789 – YJM789 clinical isolate, OD600, 24 h, basal, primary screen (AID 1089); conditions: higher = more signal, called active from +8 up or from −8 down;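 further: growth of clinical yeast isolate S. cerevisiae YJM 789 seeded 1000 cells per well; test concentration not given here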
# [13] = S. pombe growth modifiers, basal conditions – strain 972, OD600, 24 h, no modulator, primary screen (AID 1090);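 further: basal condition with compound alone and no growth modifier present; test concentration not given here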; conditions: S. pombe 972 growth, higher = more signal, called active from +8 up or from −8 down
# [14] = budding yeast growth modifiers under rapamycin – strain BY4716, OD600, 96 h, primary screen (AID 1091); further: test concentration not given here; conditions: S. cerevisiae BY4716 + rapamycin, higher = more signal, called active from +8 up or from −8 down
# [15] = molecular target: Torsin-1A-interacting protein 2 (Homo sapiens) (UniProt Q8NFQ8); assay: small molecules binding lysate-expressed LULL1 – cell lysate, human LULL1 lysate, 635/667 nm fluorescence, primary screen (AID 1092); conditions: small-molecule microarray, hLULL1 lysate binding, 635 nm fluorescence; higher = more signal;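 further: probe is lysate of COS7 cells overexpressing human LULL1; score merges per-feature 667 nm fluorescence with signal-to-noise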
# Chain of Torsin-1A-interacting protein 2 (Homo sapiens) (Q8NFQ8 whole entry, looked up): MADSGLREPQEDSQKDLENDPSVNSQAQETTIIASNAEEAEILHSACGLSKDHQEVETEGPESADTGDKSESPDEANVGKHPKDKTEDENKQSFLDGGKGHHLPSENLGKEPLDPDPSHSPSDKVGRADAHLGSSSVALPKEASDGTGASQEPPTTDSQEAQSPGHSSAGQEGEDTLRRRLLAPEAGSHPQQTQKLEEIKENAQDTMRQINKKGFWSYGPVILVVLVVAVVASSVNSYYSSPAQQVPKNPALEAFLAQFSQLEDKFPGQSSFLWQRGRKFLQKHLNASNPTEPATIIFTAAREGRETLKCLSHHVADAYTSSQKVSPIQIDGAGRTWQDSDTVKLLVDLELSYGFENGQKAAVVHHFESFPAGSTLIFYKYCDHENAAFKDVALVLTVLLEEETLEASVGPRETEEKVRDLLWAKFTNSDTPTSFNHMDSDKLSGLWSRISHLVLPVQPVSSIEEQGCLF
# [16] = optical density change of DRC41 E. coli – strain DRC41, OD650, 24 h, E. coli filamentation project, primary screen (AID 1093);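 further: MC1000 strain lacking acrAB efflux and sulA so SOS filamentation is blocked; test concentration not given here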; conditions: E. coli DRC41 growth, higher = more signal, called active from +8 up or from −8 down
# [17] = probe aLefty2 binding to arrayed compounds – biochemical, biotinylated probe, 635/667 nm fluorescence, primary screen (AID 1094); conditions: small-molecule microarray, higher = more signal;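 further: score merges spot fluorescence near 667 nm with spot signal-to-noise ratio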
# [18] = test system: Noggin (protein binding on small-molecule microarray); assay: small molecules binding Noggin protein – biochemical, 635/667 nm fluorescence, primary screen (AID 1095); conditions: 635 nm fluorescence, higher = more signal;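 further: score merges 667 nm feature fluorescence with signal to noise over triplicate slides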
# [19] = molecular target: Neurogenic locus notch homolog protein 3 (Homo sapiens) (UniProt Q9UM47); assay: small molecules binding NOTCH3 protein – biochemical, 635/667 nm fluorescence, primary screen (AID 1096); conditions: small-molecule microarray, 635 nm fluorescence, higher = more signal
# Chain of Neurogenic locus notch homolog protein 3 (Homo sapiens) (Q9UM47 whole entry, looked up): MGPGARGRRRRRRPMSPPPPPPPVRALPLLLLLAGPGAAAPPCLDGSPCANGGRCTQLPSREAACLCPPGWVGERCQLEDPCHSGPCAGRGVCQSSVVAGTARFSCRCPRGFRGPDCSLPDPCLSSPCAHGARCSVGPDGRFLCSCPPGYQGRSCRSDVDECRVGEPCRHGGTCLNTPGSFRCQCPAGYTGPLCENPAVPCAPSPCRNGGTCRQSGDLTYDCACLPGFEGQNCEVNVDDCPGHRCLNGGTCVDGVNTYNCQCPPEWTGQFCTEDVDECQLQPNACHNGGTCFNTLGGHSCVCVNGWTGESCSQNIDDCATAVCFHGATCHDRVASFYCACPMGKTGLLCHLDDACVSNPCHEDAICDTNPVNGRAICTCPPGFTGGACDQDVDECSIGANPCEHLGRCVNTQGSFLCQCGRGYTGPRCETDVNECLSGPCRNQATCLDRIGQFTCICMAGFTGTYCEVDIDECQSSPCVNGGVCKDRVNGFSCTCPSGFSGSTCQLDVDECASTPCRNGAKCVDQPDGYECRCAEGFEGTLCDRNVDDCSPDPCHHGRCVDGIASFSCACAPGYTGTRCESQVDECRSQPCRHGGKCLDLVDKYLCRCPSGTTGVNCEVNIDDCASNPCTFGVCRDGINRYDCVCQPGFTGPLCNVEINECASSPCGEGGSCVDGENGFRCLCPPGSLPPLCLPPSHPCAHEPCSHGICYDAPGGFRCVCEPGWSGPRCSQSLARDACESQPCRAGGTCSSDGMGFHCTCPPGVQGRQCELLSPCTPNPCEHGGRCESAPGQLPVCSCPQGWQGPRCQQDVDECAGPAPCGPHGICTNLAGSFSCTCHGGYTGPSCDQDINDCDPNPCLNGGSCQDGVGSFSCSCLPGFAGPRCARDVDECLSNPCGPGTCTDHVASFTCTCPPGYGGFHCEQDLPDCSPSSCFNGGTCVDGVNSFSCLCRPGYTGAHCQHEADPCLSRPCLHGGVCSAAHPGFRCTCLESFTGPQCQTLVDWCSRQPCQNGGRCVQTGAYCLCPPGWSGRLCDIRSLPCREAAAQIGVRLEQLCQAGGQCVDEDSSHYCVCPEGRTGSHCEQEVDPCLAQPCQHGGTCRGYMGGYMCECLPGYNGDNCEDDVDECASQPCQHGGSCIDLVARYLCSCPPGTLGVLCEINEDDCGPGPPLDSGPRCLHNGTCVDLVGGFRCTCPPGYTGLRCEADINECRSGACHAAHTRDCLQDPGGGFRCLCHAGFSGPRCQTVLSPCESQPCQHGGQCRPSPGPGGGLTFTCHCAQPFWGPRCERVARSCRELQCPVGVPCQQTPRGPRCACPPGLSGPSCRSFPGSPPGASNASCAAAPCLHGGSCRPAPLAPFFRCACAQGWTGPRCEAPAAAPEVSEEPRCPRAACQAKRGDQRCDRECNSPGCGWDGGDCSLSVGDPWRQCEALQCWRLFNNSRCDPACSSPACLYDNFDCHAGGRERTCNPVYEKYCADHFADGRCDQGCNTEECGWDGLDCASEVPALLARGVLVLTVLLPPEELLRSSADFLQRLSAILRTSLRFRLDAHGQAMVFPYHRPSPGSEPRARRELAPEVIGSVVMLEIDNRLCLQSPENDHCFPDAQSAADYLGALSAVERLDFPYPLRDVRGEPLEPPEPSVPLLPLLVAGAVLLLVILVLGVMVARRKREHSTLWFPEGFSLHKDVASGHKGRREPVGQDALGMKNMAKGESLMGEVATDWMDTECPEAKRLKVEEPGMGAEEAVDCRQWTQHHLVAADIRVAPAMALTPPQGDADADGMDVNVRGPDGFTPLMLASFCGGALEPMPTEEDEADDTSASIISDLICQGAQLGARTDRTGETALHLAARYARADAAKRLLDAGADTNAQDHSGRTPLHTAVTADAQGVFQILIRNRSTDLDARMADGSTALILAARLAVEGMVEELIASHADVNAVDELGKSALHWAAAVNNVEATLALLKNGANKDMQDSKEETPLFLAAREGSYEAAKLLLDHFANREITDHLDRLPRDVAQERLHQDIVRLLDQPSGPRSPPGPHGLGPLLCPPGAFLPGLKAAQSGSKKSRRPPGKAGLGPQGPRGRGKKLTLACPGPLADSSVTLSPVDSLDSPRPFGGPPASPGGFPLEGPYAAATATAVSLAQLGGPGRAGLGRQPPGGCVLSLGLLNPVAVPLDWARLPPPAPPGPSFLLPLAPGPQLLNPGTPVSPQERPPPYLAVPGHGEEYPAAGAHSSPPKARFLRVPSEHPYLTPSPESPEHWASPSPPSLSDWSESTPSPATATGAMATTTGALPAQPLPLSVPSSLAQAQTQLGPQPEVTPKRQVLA
# [20] = probe aEGFR binding to arrayed compounds – biochemical, biotinylated probe, 635/667 nm fluorescence, primary screen (AID 1097); conditions: small-molecule microarray, higher = more signal;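 further: probe is a biotinylated anti-EGFR antibody binding compounds printed on slides; score combines fluorescence near 667 nm and signal to noise of each spot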
Compound,composite z-score [1],composite z-score [2],composite z-score [3],composite z-score [4],composite z-score [5],composite z-score [6],composite z-score [7],z-score [8],composite z-score [9],composite z-score [10],composite z-score [11],z-score [12],z-score [13],z-score [14],composite z-score [15],z-score [16],composite z-score [17],composite z-score [18],composite z-score [19],composite z-score [20]
O=C(NCc1ccccc1)[C@@]1(Cc2ccccc2)N=C(c2ccc(OCCCO)cc2)O[C@H]1c1ccccc1,0.398,1.92,0.0557,0.177,1.56,1.76,1.05,-2.23 (inactive),1.07,-0.201,0.982,0.46 (inactive),-0.666 (inactive),23.2 (active),3.39,0.842 (inactive),0.126,-0.595,0.642,0.0357
CN(C)C(=O)[C@@]1(Cc2ccccc2)N=C(c2ccc(OCCCO)cc2)O[C@H]1c1ccccc1N=[N+]=[N-],0.0567,-0.204,0.061,0.64,1.55,1.56,1.12,-1.66 (inactive),1.69,-0.353,1.53,-2.59 (inactive),-1.89 (inactive),4.73 (inactive),3.3,0.875 (inactive),0.306,0.835,1.11,0.0595
C=CCNC(=O)[C@@H]1[C@H]2C(=O)O[C@H](c3ccccc3)[C@H](c3ccccc3)N2[C@H](c2ccc(OCCO)cc2)[C@@]12C(=O)Nc1ccc(C#CCCO)cc12,0.604,0.727,0.162,0.944,1.05,0.853,1.25,0.806 (inactive),0.804,-0.138,1.52,0.85 (inactive),0.975 (inactive),3.39 (inactive),3.29,-0.207 (inactive),0.501,1.36,1.12,0.692
C=CCC(OC(C)=O)[C@@H]1[C@@H](N(Cc2cccc3ccccc23)C(=O)c2ccc(-c3ccccc3)cc2)c2cc(OCCCO)ccc2N1C(=O)Cc1ccc(OC)cc1 (stereo not given in full),-0.184,0.419,-0.061,0.151,-0.131,0.0521,0.138,0.61 (inactive),-0.0107,-0.0618,0.341,-0.715 (inactive),-0.445 (inactive),-1.03 (inactive),0.792,0.457 (inactive),-0.0491,0.0231,0.0343,-0.0415
[N-]=[N+]=NCc1ccccc1C[C@]1(C(=O)N2CCOCC2)N=C(c2ccc(OCCCO)cc2)O[C@H]1c1ccccc1N=[N+]=[N-],0.0631,1.43,0.136,1.12,1.55,0.872,1.29,-0.395 (inactive),2.05,0.259,1.41,-1.18 (inactive),-2.26 (inactive),2.79 (inactive),3.51,0.188 (inactive),0.349,1.5,1.03,0.144
CN1C(=O)C2C=CC(C(O)C3=C[C@H]4C[C@@H](C3)C4(C)C)N(Nc3ccccc3)C2C1=O (stereo not given in full),1.23,0.329,-0.0454,0.677,1.49,0.986,1.02,0.175 (inactive),1.23,0.064,0.965,0.443 (inactive),0.192 (inactive),1.31 (inactive),2.46,0.0208 (inactive),0.161,0.305,1.14,-0.0065
[N-]=[N+]=NCc1ccccc1[C@@H]1OC(c2ccc(OCCCO)cc2)=N[C@]1(CCS(=O)(=O)c1ccccc1)C(=O)NCCN1CCOCC1,0.21,0.631,0.269,0.918,1.65,1.99,1.31,1.97 (inactive),1.87,0.156,1.53,0.36 (inactive),0.517 (inactive),0.766 (inactive),3.37,0.283 (inactive),0.0542,1.78,1.04,0.208
CCOC(=O)C1=CCC(c2ccc(C)cc2)N(S(=O)(=O)c2ccc(C)cc2)C1 (stereo not given),0.464,-0.0577,-0.0499,0.101,0.255,0.38,0.923,-4.43 (inactive),0.261,-0.0994,0.329,0.564 (inactive),1.59 (inactive),2.26 (inactive),1.69,-0.422 (inactive),0.0283,-0.0866,0.234,-0.121
COCCOC(=O)N1C(=O)[C@@]2(c3cc(C#CC4=CCCCC4)ccc31)[C@H](C(=O)N1CCc3cc(OC)c(OC)cc3C1)[C@H]1C(=O)O[C@H](c3ccccc3)[C@H](c3ccccc3)N1[C@@H]2c1ccc(OCCO)cc1,-0.137,0.492,-0.0094,0.599,1.1,0.101,1.21,0.235 (inactive),0.533,-0.0121,1.55,1.34 (inactive),0.713 (inactive),3.16 (inactive),2.49,-0.217 (inactive),-0.119,0.916,1.09,-0.0357
COC(=O)[C@@]1(Cc2ccc(OC)cc2)[C@H]2c3cc(C(=O)N(C)C)n(CCN4CNCC4=O)c3C[C@H]2CN1C(=O)c1ccccc1,0.39,1.47,0.0432,-0.0075,1.27,1.51,1.3,0.124 (inactive),0.384,0.983,-1.13,-0.693 (inactive),0.687 (inactive),-0.567 (inactive),0.324,0.288 (inactive),-0.0877,0.788,-0.325,0.107
